The source holds several records for some structures; these can differ, active in one and inactive in another. Activity calls are given as the source filed them. How the source made its calls: active means hit-call score of the fitted dose curve at least 0.9, where 1 is the maximum; inactive means score below 0.9.

Read-out in this assay: TIMP metallopeptidase inhibitor 2 (TIMP2), TIMP2 (gene 7077)
The experiment in a line: BSK_KF3CT_TIMP2: BioMAP Diversity Plus: KF3CT Assay for TIMP metallopeptidase inhibitor 2 (TIMP2) Biomarker Activity (AID 2283071). The following applies: primary human keratinocytes with fibroblasts; actives raise or lower the signal. A digest of the protocol: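 Human primary keratinocyte/foreskin fibroblast co-culture dosed with chemical and sampled at 24 h. TIMP-2 levels quantified by ELISA; bidirectional fitting against DMSO negative control as baseline.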
As a reminder, the AC50 is the concentration giving half of the maximal activity seen. On to `CC(C)N(C(=O)CCl)c1ccccc1`, for which the AC50 was 14.2 µM (active).
As to `CN(C)C(=S)S`, the result was inactive.
Consider `Oc1c(Br)cc(Br)cc1Br`, for which the outcome was inactive.
Still for that read-out and setting: the entry for `C[C@]12CC[C@@H](O)C[C@@H]1CC[C@@H]1[C@@H]2CC[C@]2(C)C(=O)CC[C@@H]12` is “inactive”.
Still for that read-out and setting: the result for `O=C(O)COc1cc(Cl)c(Cl)cc1Cl` reads “inactive”; that for `Cc1ccc(OP(=O)(Oc2ccc(C)cc2C)Oc2ccc(C)cc2C)c(C)c1`, “inactive”.
Consider `C=CC(Cl)CCl` (stereo not given), for which the AC50 was 0.181 µM (active).
The same measure, in the same setting: the figure for `[Cl][Sn]([c]1ccccc1)([c]1ccccc1)[c]1ccccc1` is 0.209 µM (active).
Take `COc1ccccc1N`: the outcome was inactive.
For `Cc1cccc(OP(=O)(Oc2cccc(C)c2)Oc2cccc(C)c2)c1`, the outcome was inactive.
Still for that read-out and setting: the entry for `N#Cc1cccnc1` is “inactive”.
`OC(Cc1ccccc1Cl)(Cn1[nH]cnc1=S)C1(Cl)CC1` (stereo not given): the AC50 was 11.1 µM (active).
On to `CC1(C)[C@H](C(=O)O[C@H](C#N)c2cccc(Oc3ccccc3)c2)[C@@H]1/C=C(\Cl)C(F)(F)F`, for which the AC50 was 0.525 µM (active) and the outcome was inactive.
Regarding `CCCCCCCCCCCCN(C)C`, the outcome was inactive.
Consider `OCCCCO`, for which the result was inactive.
Same read-out and setting: the entry for `Nc1ccc(N)cc1` is “inactive”.
On the same count and under the same terms, the result for `COCC(=O)N(c1c(C)cccc1C)[C@H](C)C(=O)OC` reads “inactive”.
In the case of `CCOP(=S)(OCC)OP(=S)(OCC)OCC`, the AC50 is 20 µM (active).
For `Clc1cccc(Cl)c1`, the result was inactive.
For `OC(Cc1ccccc1Cl)(Cn1cncn1)C1(Cl)CC1` (stereo not given), the result was inactive.
Take `Clc1cccc(Cl)c1Cl`: the outcome was inactive.
As to `NC(=O)CCl`, the outcome was inactive.
On the same count and under the same terms, the entry for `O=C(N[C@H]1CN2CCC1CC2)c1ccc2c(c1)OCCO2` is “inactive”; for `c1ccc(-c2cccc(-c3ccccc3)c2)cc1` it is “inactive”.

These data come from PubChem BioAssay (EPA / NIEHS).
